Out of some 330,000 compounds screened, about 1,700 (0.52%) were called active. Shown is part of a subset that was picked to be rich in actives. A number with no mark means an inactive call.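 Rule for the calls: active = GFP response versus DMSO above a set limit, roughly screen mean plus 3 SD (cut at about 180% in these data); inconclusive = fewer than 70 cells counted for a yeast strain; inactive = the rest.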
experiment: modulators of MEP2-GFP levels in yeast, primary screen, S. cerevisiae, multiplex flow cytometry, MLPCN library (AID 2016);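 note: median GFP fluorescence of the barcode-gated MEP2-GFP cells per well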; conditions: S. cerevisiae MEP2-GFP strain, 3 h, at 10 µM, active compounds read high, 100% = DMSO control level

Row | Compound | GFP response vs DMSO
1 | C[C@H]1CCC(=O)N([C@H](CSc2ccccc2)Cc2ccccc2)CC1 | 93.7%
2 | O=C(COC(=O)c1ccc(O)cc1O)c1ccc2c(c1)OCCO2 | 110%
3 | CC(=O)Nc1ccc(NC(=O)CC2CCCC2)cc1 | 779% [may fluoresce violet] (active)
4 | CCOC(=O)N1CCN(C(=O)CNC(=O)Cc2ccc(Cl)cc2)CC1 | 106%
5 | Cc1cc(=O)oc2cc(NC(=O)C(C)Oc3ccccc3)ccc12 (configuration not stated) | 99.1%
6 | Cc1ccc(S(=O)(=O)N(Cc2cc3ccccc3[nH]c2=O)CC2CCCO2)cc1 (configuration not stated) | 195% [may fluoresce violet] (active)
7 | CC(=O)Nc1ccc(Nc2cc(C)nc(Nc3ccc(NC(C)=O)cc3)n2)cc1 | 92%
8 | O=C(CN1CCN(C/C=C/c2ccccc2)CC1)Nc1ccc(F)cc1F | 100%
9 | CC(C)CNC(=S)NC(=O)c1ccc(Cl)cc1 | 100%
10 | COc1ccc(CNC(=O)CN(C(=O)c2csnn2)c2cnc3ccccc3c2)cc1 | 102%
11 | CCCCCCNCCn1cnc2c(N)ncnc21 | 97.1%
12 | Cc1ccc(C(=O)N/C(=C/C=C/c2ccccc2)C(=O)NCc2ccco2)cc1 | 95.7%
13 | O=C(Cn1[nH]c(=O)c2ccccc2c1=O)Nc1cccc(-c2nnc3n2CCCCC3)c1 | 224% [may fluoresce violet] (active)
14 | Cc1ccc2nc3c(cc(C(=O)NCCc4ccccc4)c(=N)n3CC3CCCO3)c(=O)n2c1 (configuration not stated) | 238% [may fluoresce violet] (active)
15 | COc1ccc(-n2nc(C(=O)NCC(=O)N3CCCCCC3)c3ccccc3c2=O)cc1Cl | 107%
16 | COc1ccc(CNC(=O)CCn2cccc2)cc1 | 94.3%
17 | C=CCC1=C/C(=C\c2c(N)n3nc(CC(=O)N4CCOCC4)sc3nc2=O)C=C(OC)C1=O | 102%
18 | O=C(OCC(=O)N1CCCCCC1)c1ccc(Cl)nc1 | 105%
19 | O=C(COc1ccc(Cl)cc1)Nc1ccccc1CO | 98.3%
20 | Cc1onc(-c2ccccc2)c1C(=O)NNC(=S)NC(=O)c1ccc(F)cc1 | 176% [may fluoresce violet] (active)
21 | COCCNC(=O)C(c1ccc(C)cc1)N(C(=O)CCC(=O)Nc1ccccn1)c1cccc(C)c1 (configuration not stated) | 107%
22 | C#CCOCCOCCOCCNc1nc(N2CCN(C(=O)C(Cc3ccc(O)cc3)n3cc(C(N)CC(C)C)nn3)CC2)nc(N2CCN(C(=O)C(Cc3ccc(O)cc3)n3cc(C(N)C(C)CC)nn3)CC2)n1 (configuration not stated) | 93.7%

Row | Compound | GFP response vs DMSO
23 | COc1ccc(/C=N/Nc2ncnc3sc4c(c23)CCCC4)cc1O | 106%
24 | O=C(NCc1ccco1)C1CCCN(S(=O)(=O)c2cccc3nonc23)C1 (configuration not stated) | 97.8%
25 | CCCC(=O)N(CCc1ccccc1)Cc1nc2ccccc2c(=O)[nH]1 | 85.6%
26 | CCc1ccc2nc(N(CCCN(C)C)C(=O)c3ccc4c(c3)OCCO4)sc2c1 | 104%
27 | Cc1c(C(=O)OCC(=O)N2CCCC2=O)oc2ccccc12 | 108%
28 | CN(C)C(=O)c1cccn(Cc2cccc(C(F)(F)F)c2)c1=O | 97.2%
29 | CCN(CC)Cc1cc(C(C)=O)ccc1O | 103%
30 | O=C(Nc1ccc(Br)c2cccnc12)c1ccc(Cn2cc([N+](=O)[O-])cn2)o1 | 97.1%
31 | COc1ccccc1OCCNc1cc(N2CCOCC2)ccc1[N+](=O)[O-] | 106%
32 | COc1ccc(C(=O)NN(C)c2nc(-c3ccccc3)cc(C)c2S(C)(=O)=O)cc1 | 287% [may fluoresce violet] (active)
33 | CCOC(=O)N1CCN(S(=O)(=O)c2ccc(OC)cc2)CC1 | 98.6%
34 | CCn1c(=O)c([N+](=O)[O-])c(NCc2ccc3c(c2)OCO3)c2ccccc21 | 94.2%
35 | Cc1ccc(C(=O)N/C(=C\c2ccco2)C(=O)N2CCSCC2)cc1C | 109%
36 | COc1cc(CO)c(C2(CO)CCCC2)cc1OC | 101%
37 | COc1cc(C(=O)Nn2c(O)c(C3=c4ccccc4=NC3=O)sc2=S)ccc1O | 96.1%
38 | Cc1c(NC(=O)c2c([N+](=O)[O-])cnn2C)c(=O)n(-c2ccccc2)n1C | 284% [may fluoresce violet] (active)
39 | CCC1(C)Cc2c(sc3nnn(CC(=O)Nc4ccc(Cl)cc4)c(=O)c23)CO1 (configuration not stated) | 104%
40 | O=C(CSc1nnnn1-c1ccc(O)cc1)c1ccc(F)cc1 | 106%
41 | Cc1ccc2cc3cc(C(=O)N4CCCCCC4)oc3nc2c1 | 97.2%
42 | O=C(N/N=C/c1cccc([N+](=O)[O-])c1)C1CC(=O)N(c2ccc(Br)cc2)C1 (configuration not stated) | 100%
43 | CCn1c(C)nc2c1C(=O)c1ccccc1C2=O | 93.7%
44 | COc1ccc(C)cc1NC(=O)CN1c2cccc3cccc(c23)S1(=O)=O | 101%

Row | Compound | GFP response vs DMSO
45 | CCC(Oc1ccccc1)C(=O)NCc1cccnc1 (configuration not stated) | 101%
46 | NC(=O)COC(=O)c1ccc2c(c1)C(=O)N(Cc1ccco1)C2=O | 103%
47 | O=C(c1cccs1)N(Cc1cc2ccccc2[nH]c1=O)CC1CCCO1 (configuration not stated) | 103%
48 | O=C(Nc1cccc2cccnc12)c1cccc(Cl)c1 | 567% [may fluoresce violet] (active)
49 | Cc1nnc(N(Cc2ccco2)C(=O)c2ccno2)s1 | 99%
50 | CC(=O)c1cccc(OCc2cc(C(=O)NC(C)Cc3cccnc3)no2)c1 (configuration not stated) | 92.2%
51 | CC(C)(C)OC(=O)c1c(N)n(CCCN2CCCC2=O)c2nc3ccccc3nc12 | 107%
52 | CC(C)CC(CO)N1CCN(C(=O)c2ccc(Cl)cc2Cl)CCC1=O (configuration not stated) | 96.1%
53 | O=C(Nc1ccc(S(=O)(=O)NCC2CCCO2)cc1)c1ccc(F)cc1 (configuration not stated) | 101%
54 | CCN1/C(=C\c2ccc3ccccc3[n+]2CC)Sc2cc(C)ccc21 | 1150% [may fluoresce green] (active)
55 | CCN(CC(=O)NC(=O)NCc1ccccc1)Cc1nc2ccccc2c(=O)[nH]1 | 98.5%
56 | O=[N+]([O-])c1cccc(/C=N/Nc2ncc(Br)cn2)c1 | 239% (active)
57 | CCc1ccccc1NC(=O)CSc1nnc([C@@H](NC(=O)OC(C)(C)C)C(C)CC)o1 (some centres not stated) | 193% [may fluoresce violet] (active)
58 | COc1ccc(CN2CCCC(C(=O)c3ccc(Cl)cc3)C2)cc1Cn1cncn1 (configuration not stated) | 99.8%
59 | CCCN1C2CCCC1CC(NC(=O)c1cccc(OC)c1)C2 (configuration not stated) | 93.2%
60 | COCCN1C2=C(COC(C)(C)C2)C(=S)NC1c1ccccc1 (configuration not stated) | 234% (active)
61 | COc1ccccc1OCCCC(=O)Nc1ccc2c(c1)OCCO2 | 92.3%
62 | CC(Oc1cc2oc(=O)c3c(c2cc1Cl)CCCC3)C(=O)NCc1ccncc1 (configuration not stated) | 185% [may fluoresce violet] (active)
63 | Cc1cc(C)cc(N(CC(=O)NC2CCCC2)C(=O)CCC(=O)Nc2cc(C)on2)c1 | 327% [may fluoresce violet] (active)
64 | O=c1c2c(nc3cc(-c4cccc(Cl)c4)[nH]n13)CCCC2 | 98.5%
65 | CCC(C)(C)NC(=O)C(c1ccc(O)cc1)N(C(=O)Cn1nnc2ccccc21)c1ccc(NC(C)=O)cc1 (configuration not stated) | 93.5%
66 | COc1ccc(CSc2nnnn2-c2ccc(C(=O)O)cc2)cc1 | 114%

Row | Compound | GFP response vs DMSO
67 | CCCCC1N2CC3([N+](=O)[O-])CN1CC([N+](=O)[O-])(C2)C3(C)C (configuration not stated) | 96.3%
68 | CC(C)Cn1cnc2c1c(=O)n(CC(=O)NN)c(=O)n2Cc1ccccc1 | 97.4%
69 | CCCN(CCC)CC(O)COc1ccccc1C(=O)Nc1ccccc1 (configuration not stated) | 107%
70 | Cc1c(-c2ccccc2)cn2c1-c1ccc(C)n1CC2 | 106%
71 | COc1ccccc1Nc1nnc(SC(C)C(=O)NC2CC2)s1 (configuration not stated) | 100%
72 | NC1=NC(c2ccc([N+](=O)[O-])cc2)N(c2ccc(F)cc2)C(N)=N1 (configuration not stated) | 107%
73 | O=C(CNC(=O)[C@@H]1Cc2ccccc2CN1)NC1CCCCC1 | 99.4%
74 | OCc1nc(CO)n(Cc2ccccc2)n1 | 276% [may fluoresce violet] (active)
75 | Cc1ccc2nc(-c3ccc(SCC(=O)Nc4cc(C)on4)nc3)[nH]c2c1 | 103%
76 | COc1ccc(-c2cn3cccnc3n2)cc1 | 101%
77 | O=[N+]([O-])c1ccc(N/N=C/c2ccccc2)cc1 | 102%
78 | CCCCN1C(=O)c2ccc(C(=O)Nc3ccc(S(=O)(=O)N(C)C)cc3)cc2C1=O | 87.8%
79 | COc1ccccc1CN1CCN(Cc2cc(OC)c(OC)cc2OC)CC1 | 114%
80 | Cc1oc(-c2ccccc2F)nc1CS(=O)CC(=O)NCCN1CCCCC1C (configuration not stated) | 103%
81 | Cn1sc(=O)c2cc(S(=O)(=O)NC3CC3)ccc21 | 626% [may fluoresce violet] (active)
82 | CCOC(=O)c1cnc(SCC(=O)Nc2ccccc2C(=O)OC)nc1N | 98.3%
83 | C[n+]1ccc(/C=C/c2c[nH]c3ccccc23)cc1 | 403% (active)
84 | Cc1cccc(Nc2nc3c(S(=O)(=O)c4ccccc4)nnn3c3ccccc23)c1C | 1130% [may fluoresce green] (active)
85 | COc1ccc(C(=O)NC(=S)NNC(=O)c2c(-c3ccccc3)noc2C)cc1 | 113%
86 | O=C(NCC(F)(F)F)Nc1nnc(C(F)(F)F)s1 | 90.6%
87 | O=C(CCN1C(=O)[C@@H]2Cc3ccccc3CN2C1=O)NCCc1ccccc1 | 106%
